Compounds without any hit were thinned out: in the full panel of roughly 83,000, 20% have a hit.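 Testing used 96-well plates and a 48-hour single-concentration exposure. Example: -40 means 40% of the starting cells died.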 Values without a mark were called inactive. Calls of active or inactive are those of the source. How the source made its calls: active means growth percent below 10; inactive means the rest.

Test systems include NCI-H23 lung; NCI-H226 lung; NCI-H322M lung; HOP-62 NSCLC; NCI-H460 lung; NCI-H522 lung; A549/ATCC NSCLC; 786-0 renal; COLO 205 colon; DU-145 prostate; K-562 leukemia; MALME-3M melanoma; MDA-MB-231 breast; RXF 393 renal; SF-268 CNS; SF-295 CNS; SF-539 CNS; UACC-257 melanoma; M14 melanoma.
Test in all cases: NCI-60 one-dose screen, 48 h (100 = growth as untreated, 0 = no growth, -100 = all killed)
Holding throughout (settings): 10 µM unless noted

With `Cc1ccc(CSc2nc(-c3ccc(Cl)cc3)c(C#N)c(N3CCOCC3)n2)cc1`, the growth with NCI-H23 lung was 95%; in the test on NCI-H226 lung it was 94.4%; in the test with NCI-H322M lung, 103%; with HOP-62 NSCLC it was 110%; in the test with NCI-H460 lung, 96.2%; in the test on NCI-H522 lung, 78.4%. The growth in the test with A549/ATCC NSCLC was 91.8%; with 786-0 renal, 87.5%; in the test with COLO 205 colon, 125%; with DU-145 prostate it was 105%; in the test with K-562 leukemia it was 91.5%; in the test with MALME-3M melanoma it was 108%. Moreover, the growth in the test on MDA-MB-231 breast is 98.9%; with RXF 393 renal, 88.3%; in the test on SF-268 CNS it was 95.5%; in the test with SF-295 CNS, 98.6%; in the test on SF-539 CNS it was 99.1%; in the test on UACC-257 melanoma it was 97.6%. Moreover, the growth in the test with M14 melanoma is 98%.
Consider `COc1ccc(-c2nc3cc(Cl)c(Cl)cc3n2CC(=O)N=Nc2c(O)[nH]c3ccc(OC)cc23)cc1`, for which the growth was 38.7% in the test with NCI-H23 lung; -38.3% (active) with NCI-H226 lung; 80.4% in the test on NCI-H322M lung; 43.2% in the test on HOP-62 NSCLC; 56.1% in the test on NCI-H460 lung; 69.3% with NCI-H522 lung. For the same compound, the growth is 59.8% with A549/ATCC NSCLC; 82.5% with 786-0 renal; 31.9% in the test with COLO 205 colon; 5.81% (active) in the test on DU-145 prostate; 49.2% with K-562 leukemia; 41.2% with MALME-3M melanoma. Also, the growth is 52% with MDA-MB-231 breast; -29.8% (active) with RXF 393 renal; 78.3% in the test on SF-268 CNS; 66.5% with SF-295 CNS; 47.2% in the test on SF-539 CNS; 87.9% in the test with UACC-257 melanoma. In the test on M14 melanoma, the growth was 56.8%.
As to `Cc1cccc2c3c(sc12)C(c1ccc(Cl)cc1)c1c(nc(CC(=O)Nc2ccccc2)[nH]c1=O)O3` (configuration not stated), the growth in the test on NCI-H23 lung was 55.1%; in the test with NCI-H226 lung, 65.4%; with NCI-H322M lung, 76.5%; in the test on HOP-62 NSCLC it was 59.8%; with NCI-H460 lung it was 42.1%; in the test with NCI-H522 lung it was 26.9%. In addition, the growth with A549/ATCC NSCLC is 62.6%; in the test with 786-0 renal it was 75.9%; with COLO 205 colon, 101%; in the test on DU-145 prostate it was 93%; in the test with K-562 leukemia, 20.9%; in the test on MALME-3M melanoma it was 51.3%. For the same compound, the growth in the test with MDA-MB-231 breast was 77%; in the test on RXF 393 renal, 39.9%; in the test with SF-268 CNS it was 66.7%; in the test with SF-295 CNS it was 29.1%; in the test on SF-539 CNS, 40%; with UACC-257 melanoma, 79.8%. Moreover, the growth in the test with M14 melanoma is 61.7%.
On to `CC(C)(C)c1ccc(-c2nnc(-c3nc4ccccc4nc3Cl)o2)cc1`, for which the growth in the test with NCI-H23 lung was 90.9%; in the test with NCI-H226 lung, 86.5%; in the test on NCI-H322M lung it was 92.9%; with HOP-62 NSCLC it was 11.1%; with NCI-H460 lung it was 88.1%; in the test on NCI-H522 lung, 99.1%. Also, the growth in the test on A549/ATCC NSCLC was 102%; in the test with 786-0 renal, 105%; in the test on COLO 205 colon, 104%; in the test with DU-145 prostate, 86.2%; with K-562 leukemia, 65.9%; in the test on MALME-3M melanoma it was 101%. Further, the growth is 90.5% with MDA-MB-231 breast; 88.4% in the test with RXF 393 renal; 42% in the test on SF-268 CNS; 103% with SF-295 CNS; 93.8% in the test with SF-539 CNS; 61.9% in the test with UACC-257 melanoma. In addition, the growth in the test with M14 melanoma was 93.1%.
On to `CC(C)(C)CC(C)(C)n1nnnc1C(Nc1nccs1)c1cc2cccc3ccc4cccc1c4c32` (configuration not stated), for which the growth is 102% in the test with NCI-H23 lung; 3.26% (active) in the test on NCI-H226 lung; 93.9% with NCI-H322M lung; 89% in the test with HOP-62 NSCLC; 103% with NCI-H460 lung; 96.8% in the test on NCI-H522 lung. The growth in the test on A549/ATCC NSCLC is 107%; in the test with 786-0 renal, 102%; in the test with COLO 205 colon it was 114%; in the test with DU-145 prostate, 107%; in the test with K-562 leukemia, 111%; in the test with MALME-3M melanoma, 94%. Besides, the growth was 97.2% in the test with MDA-MB-231 breast; 119% in the test with RXF 393 renal; 94.8% in the test with SF-268 CNS; 94.9% with SF-295 CNS; 92.7% in the test on SF-539 CNS; 104% in the test on UACC-257 melanoma. In the test with M14 melanoma, the growth was 111%.
For the compound `O=S(=O)(Nc1cccc2ccccc12)c1ccc(-c2cnc(C3CC3)o2)cc1`, the growth with NCI-H23 lung is 23.2%; with NCI-H226 lung, 64.6%; with NCI-H322M lung it was 40.4%; in the test with HOP-62 NSCLC, 39.3%; in the test on NCI-H460 lung, 11.2%; in the test on NCI-H522 lung, 21.9%. The growth with A549/ATCC NSCLC is 27.2%; with 786-0 renal, 50.2%; with COLO 205 colon it was 9.76% (active); in the test with DU-145 prostate, 15.3%; in the test with K-562 leukemia, 8.55% (active); with MALME-3M melanoma, 61.4%. Further, the growth was 27.6% in the test with MDA-MB-231 breast; 7.94% (active) in the test with RXF 393 renal; 55.5% in the test with SF-268 CNS; 0.665% (active) in the test on SF-295 CNS; 7.47% (active) in the test with SF-539 CNS; 69% in the test with UACC-257 melanoma. The growth with M14 melanoma was 14.5%.
On to `Cc1ccc(NC(=O)N[C@@H](Cc2cc(F)cc(F)c2)C(=O)NC2C(=O)N3C[C@H](O)C[C@H]3C(=O)N3CCCC[C@H]3C(=O)N[C@@H](CO)C(=O)N3C[C@H](C)C[C@H]3C(=O)O[C@H]2C)c(F)c1` (some centres not stated), for which the growth was 28.2% in the test on NCI-H23 lung; 8.45% (active) in the test with NCI-H226 lung; 70.7% in the test with NCI-H322M lung; 48.3% in the test with HOP-62 NSCLC; 37.3% in the test with NCI-H460 lung; 26.9% with NCI-H522 lung. For the same compound, the growth in the test on A549/ATCC NSCLC is 73.4%; with 786-0 renal it was 93.6%; with COLO 205 colon, -11.9% (active); in the test on DU-145 prostate, 37.7%; in the test on K-562 leukemia it was 27.9%; in the test with MALME-3M melanoma it was 50.7%. Also, the growth in the test on MDA-MB-231 breast was 38.8%; with RXF 393 renal, 100%; in the test on SF-268 CNS, 35.5%; with SF-295 CNS, 78.7%; in the test on SF-539 CNS, 43.5%; in the test with UACC-257 melanoma, 25.4%. Moreover, the growth in the test with M14 melanoma is 58.4%.
In the case of `O=C1/C(=C/C=C/c2ccco2)SC(=S)N1c1ccccc1`, the growth with NCI-H23 lung is 70.7%; in the test on NCI-H226 lung, 67.8%; with NCI-H322M lung, 87.2%; with HOP-62 NSCLC, 104%; in the test on NCI-H460 lung, 91.2%; in the test with NCI-H522 lung, 58%. Besides, the growth with A549/ATCC NSCLC is 52.9%; in the test on 786-0 renal it was 71.1%; in the test on COLO 205 colon, 83.2%; in the test with DU-145 prostate, 97.6%; in the test with K-562 leukemia, 64.6%; in the test on MALME-3M melanoma, 15.5%. Moreover, the growth was 80.3% in the test with MDA-MB-231 breast; -33.5% (active) with RXF 393 renal; 108% with SF-268 CNS; 91.3% with SF-295 CNS; 90.3% with SF-539 CNS; 83.2% with UACC-257 melanoma. In the test with M14 melanoma, the growth is 40.7%.

The record behind these values is PubChem BioAssay (NCI).
